For 17 compounds, Potency, activity and activity change, negative = inhibition results are on record in PubChem BioAssay (NCATS).

The structures appear in SMILES notation. Values joined by “and” are separate entries in the source; they are usually repeats but may differ in a detail not shown here. Equal values may be shown once. Inconclusive results are not listed. Active and inactive are the calls of the source. Unless noted, calls come from the whole dose curve; as a rule, active = well fitted curve in the direction sought with a large enough effect; inconclusive = small, poorly fitted or top-dose-only effect, or another doubt; inactive = no such curve, though single readings can be large; an effect the other way counts as inactive or inconclusive.

Assay [1] in a line: Primary qHTS for inhibitors of nuclear receptor binding SET domain protein 2 (NSD2) in an RCH-ACV wild type WT cells (2C) (AID 1645877; note: nearly all actives have a fitted effect of over 70% in size; note: potency is the fitted concentration of half-maximal effect). (qHTS replaces the single test concentration by a dilution series.)
Assay [2] concerns the target Catechol O-methyltransferase (Homo sapiens) (UniProt P21964). Nature of the assay: Confirmatory Screen for Target Class Profiling of Small Molecule Inhibitors of Methyltransferases (AID 1745852; calls by dose curve; note: potency is the fitted concentration of half-maximal effect; for activity change, negative = inhibition: % is set by controls: 0 for no effect and ±100 for the full control effect). To be noted: MTase-Glo luminescence, SAH detection, recombinant enzyme; measured here: COMT max response; stronger effect = lower value.
For assay [3], the target named is Guanidinoacetate N-methyltransferase (Homo sapiens) (UniProt Q14353). The description is as above. The settings on record: activity change, negative = inhibition: at 57.3 µM (top of the series) unless noted.
Assay [4] concerns the target Nicotinamide N-methyltransferase (Homo sapiens) (UniProt P40261). Described as above. To be noted: MTase-Glo luminescence, SAH detection, recombinant enzyme; measured here: NNMT max response; stronger effect = lower value.
Assay [5] deals with Phenylethanolamine N-methyltransferase (Homo sapiens) (UniProt P11086). Described as above. To be noted: MTase-Glo luminescence, SAH detection, recombinant enzyme; measured here: PNMT max response; stronger effect = lower value.
Sequence of Phenylethanolamine N-methyltransferase (Homo sapiens) (P11086 whole entry, looked up): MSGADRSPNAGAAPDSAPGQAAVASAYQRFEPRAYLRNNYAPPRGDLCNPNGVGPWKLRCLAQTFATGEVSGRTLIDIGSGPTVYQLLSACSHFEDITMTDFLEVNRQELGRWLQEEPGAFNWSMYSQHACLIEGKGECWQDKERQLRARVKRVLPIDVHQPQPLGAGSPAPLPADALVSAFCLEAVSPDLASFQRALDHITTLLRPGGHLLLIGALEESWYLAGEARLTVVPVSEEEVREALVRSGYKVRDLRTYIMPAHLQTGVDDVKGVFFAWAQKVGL
Assay [6] deals with Glutathione peroxidase 1 (Homo sapiens) (UniProt P07203). Nature of the assay: Primary qHTS Assay for Inhibitors of Recombinant Selenoprotein Glutathione Peroxidase 1 (GPX1) (AID 1845191). Note: nearly all actives have a fitted effect of over 65% in size. Note: potency is the fitted concentration of half-maximal effect. Put shortly: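 NADPH consumption tracked by fluorescence at 340/450 nm between t=0 and t=15 min, room temperature. Final mix: 10 nM GPX1, 100 nM glutathione reductase, 1 mM GSH, 0.5 mM NADPH, 0.5 mM cumene hydroperoxide, 0.01% BSA; 30 min compound–enzyme preincubation.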
Sequence of Glutathione peroxidase 1 (Homo sapiens) (P07203 whole entry, looked up): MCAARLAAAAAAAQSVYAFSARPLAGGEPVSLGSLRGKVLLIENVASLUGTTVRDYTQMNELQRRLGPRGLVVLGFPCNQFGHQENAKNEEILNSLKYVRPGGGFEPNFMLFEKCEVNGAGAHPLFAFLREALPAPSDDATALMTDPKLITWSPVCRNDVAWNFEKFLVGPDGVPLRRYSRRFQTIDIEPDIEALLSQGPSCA

Assay [7] deals with Phospholipid hydroperoxide glutathione peroxidase GPX4 (Homo sapiens) (UniProt P36969). The experiment in a line: Primary qHTS Assay for Inhibitors of Recombinant Selenoprotein Glutathione Peroxidase 4 (GPX4) (AID 1845192). For activity change, negative = inhibition: % is set by controls: 0 for no effect and ±100 for the full control effect. Note: nearly all actives have a fitted effect of over 65% in size. Note: potency is the fitted concentration of half-maximal effect. The method in brief: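 NADPH consumption followed by fluorescence at 340/450 nm, t=0 and after 15 min at room temperature. Reaction started with cumene hydroperoxide (0.5 mM final) after 30 min compound–GPX4 preincubation; final 200 nM GPX4, 100 nM GR, 1 mM GSH, 0.5 mM NADPH.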
Sequence of Phospholipid hydroperoxide glutathione peroxidase GPX4 (Homo sapiens) (P36969 whole entry, looked up): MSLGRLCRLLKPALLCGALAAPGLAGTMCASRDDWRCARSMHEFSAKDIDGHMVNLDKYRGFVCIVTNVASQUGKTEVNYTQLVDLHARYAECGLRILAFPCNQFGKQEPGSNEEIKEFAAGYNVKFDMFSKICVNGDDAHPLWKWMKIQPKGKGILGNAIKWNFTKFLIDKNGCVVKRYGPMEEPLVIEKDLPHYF

Assay [8] addresses Luciferin 4-monooxygenase (Photinus pyralis) (UniProt P08659). The experiment in a line: Primary firefly luciferase (FLuc) qHTS assay for identification of artifact compounds. (AID 1845220).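 For activity change, negative = inhibition: plate controls were DMSO vehicle for no effect and no enzyme for full effect.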 Note: nearly all actives have a fitted effect of over 60% in size. Note: potency is the fitted concentration of half-maximal effect. Put shortly:
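FLuc 10 nM; luciferin 10 uM; ATP 10 uM; Tris-acetate pH 7.6, Mg-acetate 10 mM; 15 min RT preincubation; 5 min reaction; luminescence.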

Assay [9] deals with Nanoluciferase (engineered Oplophorus gracilirostris luciferase). The experiment in a line: Primary Nanoluciferase (NLuc) qHTS assay for identification of artifact compounds. (AID 1845222).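 Note: NLuc secreted into diluted conditioned medium of S16 cells; 0% = DMSO and -100% = no enzyme.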 Put shortly:
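NLuc from S16 cell medium (1:55) plus test compounds, 15 min, room temperature. Luminescence after Nano-Glo (1:100) addition, 5 min.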

The nature of assay [10]: Primary fluorescence-based thiol-reactive (MSTI) qHTS assay for identification of artifact compounds. (AID 1845221). Note: nearly all actives have a fitted effect of over 65% in size. Note: potency is the fitted concentration of half-maximal effect. The method in brief: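 Compounds were incubated 1 h at room temperature in the dark with the MSTI probe (4 uM) in PBS pH 7.4, 2% DMSO. Signals were normalized between Acetyl-MSTI and MSTI.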
A short description of assay [11]: Primary redox qHTS assay for identification of artifact compounds. (AID 1845223).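 Note: 0% = DMSO and 100% = reference compound.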 The method in brief:
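Redox-cycling detection via DTT (250 uM final) oxidation coupled to Amplex Red (25 uM)/HRP (250 mU/mL) in HBSS. 15 min preincubation plus 30 min after DTT, room temperature. Ex/Em 525/598 nm; 4-parameter Hill fit against DMSO and 10 uM DA3003.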

Sequence of Catechol O-methyltransferase (Homo sapiens) (P21964 whole entry, looked up): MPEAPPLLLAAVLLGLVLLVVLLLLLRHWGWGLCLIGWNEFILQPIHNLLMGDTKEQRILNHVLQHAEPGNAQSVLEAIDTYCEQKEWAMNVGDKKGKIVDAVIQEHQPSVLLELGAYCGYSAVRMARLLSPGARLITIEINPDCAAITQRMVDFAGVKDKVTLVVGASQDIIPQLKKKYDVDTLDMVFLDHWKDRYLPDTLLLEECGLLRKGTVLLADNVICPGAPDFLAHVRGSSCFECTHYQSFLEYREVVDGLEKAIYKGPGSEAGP
Sequence of Nicotinamide N-methyltransferase (Homo sapiens) (P40261 whole entry, looked up): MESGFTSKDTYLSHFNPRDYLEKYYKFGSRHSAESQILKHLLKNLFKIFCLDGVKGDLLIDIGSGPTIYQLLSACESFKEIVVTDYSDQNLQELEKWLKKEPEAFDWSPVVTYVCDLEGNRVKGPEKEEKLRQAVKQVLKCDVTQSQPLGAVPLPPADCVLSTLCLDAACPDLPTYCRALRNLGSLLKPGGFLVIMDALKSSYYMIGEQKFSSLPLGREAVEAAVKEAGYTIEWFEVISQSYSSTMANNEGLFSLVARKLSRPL

As for `CC(C)c1cc(CNc2nc(Nc3cc(C4CC4)[nH]n3)cc(N3CCN(C)CC3)n2)on1`, the Potency in assay [1] was 29 nM (active) and 66.1 nM (active). Moreover, the values for the activity in [2], in assay [4] and in [5] were -7.12%, -12.7% and -6.69%, respectively. Further, the activity change, negative = inhibition in [3] was -5.05%. The Potency entry in assay [6], in [7], in assay [8] and in assay [9] was “inactive” each time.
In the case of `NC[C@@](O)(c1ccc(Cl)cc1)c1ccc(-c2cn[nH]c2)cc1`, in assay [1], the Potency is 4.59 µM (active) and 4.68 µM (active). For the same compound, the values for the activity in [2], in assay [4] and in assay [5] were 1.95%, -0.549% and -0.0519%, respectively. The activity change, negative = inhibition in assay [3] is 0%. Besides, the Potency entry in assay [6], in [8], in [10] and in assay [11] was “inactive” throughout.
`Cc1nc([C@](C)(O)CO)sc1-c1cnc(N)c(O[C@H](C)c2cc(F)ccc2-n2nccn2)c1`: the Potency in assay [1] was 13.2 µM (active). Also, the activity in assay [2] is -59.6%; in [4], -12.8%; in assay [5] it was -10.9%. In addition, the activity change, negative = inhibition in [3] was -0.524%. Further, the Potency result in assay [7], in assay [8], in [10] and in [9] was “inactive” throughout.
On to `COc1cc(/C=C/C(=O)OC[C@H]2O[C@@](CO)(O[C@H]3O[C@H](CO)[C@@H](O)[C@H](O)[C@H]3O)[C@@H](OC(=O)/C=C/c3ccc(O)c(OC)c3)[C@@H]2O)ccc1O`, for which the Potency entry in [1], in [6], in assay [7], in [8], in assay [9] and in assay [11] was “inactive” each time. The activity was -51% in assay [2], -6.08% in assay [4] and -2.86% in assay [5]. The activity change, negative = inhibition in assay [3] is -4.9% [at 19.1 µM].
Take `CN1CCN(C2CCC(n3cc(-c4ccc(Oc5ccccc5)cc4)c4c(N)ncnc43)CC2)CC1` (stereo unspecified): the Potency in [1] was 72.8 nM (active) and 74.2 nM (active). In addition, the values for the activity in assay [2], in [4] and in assay [5] were -15.7%, -13.2% and -72%, respectively. Besides, in [3], the activity change, negative = inhibition stood at 0%. Further, the Potency result in [6], in [7], in assay [8], in [10], in assay [9] and in assay [11] was “inactive” each time.
As for `CC(C)c1c2cc(-c3ccnc(NC4CCC(NC5CCOCC5)CC4)n3)ccc2nn1C` (stereo unspecified), the Potency in assay [1] is 129 nM (active) and 93.4 nM (active); in assay [3] it was 38.3 µM (active); in [7], 9.04 µM (active). For the same compound, the results for the activity in assay [2], in [4] and in assay [5] were -27.8%, -14.6% and -25.7%, respectively. The Potency entry in assay [8], in assay [10], in assay [9] and in assay [11] was “inactive” throughout.
Take `N#Cc1ccc2[nH]cc(CCCCN3CCN(c4ccc5oc(C(N)=O)cc5c4)CC3)c2c1`: in assay [1], the Potency is 16.3 µM (active). The activity in [2] was -8.1%; in [4], -49.2%; in assay [5], -11.6%. In addition, the activity change, negative = inhibition in assay [3] was -4.3%. The Potency result in [6], in [7], in [8], in assay [9] and in [11] was “inactive” each time.
In the case of `COc1cc(C(=O)OC[C@H]2O[C@@H](Oc3ccccc3/C=C/C(=O)O)[C@H](O)[C@@H](O)[C@@H]2O)cc(OC)c1OC`, the Potency entry in [1], in assay [6], in assay [7], in assay [8] and in assay [9] was “inactive” each time. Also, the activity in [2] is -77.7%; in assay [4], -2.69%; in assay [5], -3.5%. In assay [3], the activity change, negative = inhibition was -3.16% [at 29.8 µM].
`CN(C)c1nc(NC2CCC(NC(=O)c3ccc(F)c(F)c3)CC2)nc2ccccc12` (stereo unspecified): the Potency in assay [1] was 6.49 µM (active). Also, the activity in assay [2] was -11.9%; in [4], -27.9%; in assay [5], -21.7%. The activity change, negative = inhibition in [3] was 0.153%. Moreover, the Potency result in assay [7], in assay [8], in [10], in assay [9] and in [11] was “inactive” in each case.
As to `Cc1ncc(CCCN(C)C)cc1Nc1ncc2c(n1)-c1ccc(C(F)(F)F)cc1NC(=S)C2`, the Potency in [1] was 0.129 µM (active); in assay [6], 12.8 µM (active). Further, the activity is -3.05% in [2], -20.1% in assay [4] and -4.31% in assay [5]. In addition, the activity change, negative = inhibition in assay [3] came out at 2.13%. The Potency entry in assay [7], in [8], in assay [9] and in [11] was “inactive” throughout.
In the case of `CC1=C(CCC(C)O[C@@H]2O[C@H](CO)[C@@H](O)[C@H](O)[C@H]2O)C(C)(C)CCC1=O` (stereo partly specified), the Potency result in assay [1], in [6], in assay [7], in assay [8], in assay [9] and in [11] was “inactive” each time. The values for the activity in [2], in assay [4] and in assay [5] were -64%, -4.03% and -0.201%, respectively. In addition, the activity change, negative = inhibition in assay [3] was -3.78%. Moreover, the Potency in [10] was 6.56 µM (active).
Regarding `O=C(/C=C/c1ccccc1)OC[C@]12O[C@H]1[C@@H](O)[C@@H]1C=CO[C@@H](O[C@@H]3O[C@H](CO)[C@@H](O)[C@H](O)[C@H]3O)[C@@H]12`, the Potency entry in [1], in assay [6], in assay [7], in [8], in assay [9] and in [11] was “inactive” in each case. Besides, the activity is -55.2% in [2], -5.73% in assay [4] and -4.62% in assay [5]. Further, the activity change, negative = inhibition in assay [3] is -7.11% [at 29.8 µM].
As for `CCN(CC)c1ccc2c(O)c(C=Nc3ccc(CC(=O)O)c(-c4c5c(nc6ccccc46)CCC(C(=O)NN)C5)c3)c(=O)oc2c1` (stereo unspecified), the Potency in assay [1] is 4.59 µM (active); in [3], 34.1 µM (active); in assay [8], 6.01 µM (active). In addition, the figures for the activity in [2], in assay [4] and in assay [5] were -17%, -14% and -22%, respectively. Moreover, the Potency entry in [6], in assay [7], in assay [9] and in assay [11] was “inactive” throughout.
Consider `CC(C)c1nc(-c2ccc(NC(=O)Nc3cccc(C(F)(F)F)c3)c3ccccc23)c2c(N)nccn12`, for which the Potency in assay [1] was 1.45 µM (active). Further, the activity in assay [2] was -5.14%; in assay [4], -2.22%; in [5] it was -6.27%. In assay [3], the activity change, negative = inhibition was -2.79%. The Potency entry in assay [6], in assay [7], in assay [8], in assay [9] and in assay [11] was “inactive” in each case.
On to `COc1cc(NC(=O)Nc2cccc(CNC(=O)O[C@H]3CCOC3)c2)ccc1-c1cnco1`, for which the Potency in assay [1] is 0.728 µM (active). The activity in assay [2] is -5.78%; in assay [4] it was -9.19%; in assay [5], -5.11%. For the same compound, in assay [3], the activity change, negative = inhibition was -0.888%. For the same compound, the Potency entry in assay [6], in [7], in assay [8], in assay [10], in assay [9] and in [11] was “inactive” each time.
Regarding `CN(c1ccccc1CNc1nc(Nc2ccc3c(c2)CC(=O)N3)ncc1C(F)(F)F)S(C)(=O)=O`, the Potency in [1] was 1.03 µM (active); in assay [10] it was 10.6 µM (active). In addition, the activity in [2] is -5.57%; in assay [4], -47.3%; in [5] it was -5.42%. Besides, in assay [3], the activity change, negative = inhibition was -2.47%. The Potency entry in assay [6], in [7], in assay [8], in [9] and in assay [11] was “inactive” each time.
Turning to `C=C[C@H]1[C@H](O[C@@H]2O[C@H](CO)[C@@H](O)[C@H](O)[C@H]2O)OC=C(C(=O)OC)[C@H]1CCOC(=O)c1cc(O)c(O)c(O)c1`, the Potency entry in assay [1], in assay [6], in assay [7], in [8], in assay [9] and in assay [11] was “inactive” each time. Further, the activity in assay [2] was -67.5%; in assay [4], 0.422%; in [5] it was -11.3%. For the same compound, the activity change, negative = inhibition in [3] turned out to be 1.49% [at 29.8 µM]. Moreover, the Potency in assay [10] was 0.922 µM (active).
